L major viab = Leishmania major promastigote growth inhibition, primary screen. Leishmania major promastigotes, resazurin fluorescence viability. inhibition, % at 10 µM. 9% of 200,000 active; in the data active means inhibition above about 50%;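 further: promastigotes grown with compound for 44 hours at 28 °C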
ROMK mod = ROMK potassium channel modulators, primary screen, cell-based, thallium flux, MLSMR library | ATP-sensitive inward rectifier potassium channel 1 (Homo sapiens), P48048 | Tet-inducible ROMK, thallium flux fluorescence; actives lie on both sides | B-score at 10 µM | 2% of 130,000 active | AID 1918, 2009;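 active means signal ratio slope over the read window, or its plate-corrected B-score, at least 3 SD from the plate mean, either direction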;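 further: B-score of the F/F0 ratio slope over 7 to 12 s after thallium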
Target sequence (P48048 whole entry, looked up): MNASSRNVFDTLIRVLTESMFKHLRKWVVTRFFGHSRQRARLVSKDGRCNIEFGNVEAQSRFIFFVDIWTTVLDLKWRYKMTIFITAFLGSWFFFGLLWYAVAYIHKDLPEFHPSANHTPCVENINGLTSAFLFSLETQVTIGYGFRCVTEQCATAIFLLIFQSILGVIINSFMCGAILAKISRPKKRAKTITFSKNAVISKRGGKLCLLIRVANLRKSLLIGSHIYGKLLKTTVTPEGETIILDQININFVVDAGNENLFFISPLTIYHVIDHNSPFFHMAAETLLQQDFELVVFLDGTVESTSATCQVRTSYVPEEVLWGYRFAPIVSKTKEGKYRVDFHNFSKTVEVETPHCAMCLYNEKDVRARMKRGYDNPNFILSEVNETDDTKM
KCC2 mod = KCC2 cotransporter modulators, thallium flux, primary screen, cell-based, HEK293 KCC2, FluoZin-2 fluorescence, MLSMR; 2.2% of 190,000 active; B-score of Tl+ flux slope (higher = more flux/activation; lower = inhibition) at 10 µM; KCC2 cells, thallium flux FluoZin-2 fluorescence; AID 1456, 2008;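 active means thallium flux slope and its plate-corrected score both differing from the plate sample mean at a set confidence after two filtering rounds, in either direction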;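 further: slope of fluorescence scaled to starting intensity during 10 to 20 s after thallium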
INS promoter inh = inhibitors of insulin promoter-driven GFP, primary screen, imaging, TRM-6 cells (human fetal islet line), eGFP reporter, cell count; reporter expression induced with tamoxifen; inhibition, % at 2 µM; 0.9% of 130,000 active; AID 1273, 2008;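 active means inhibition above the mean plus 3 SD, with well images judged a real hit on visual review, cut at about 60% in these data, passing the limit was not always enough; inconclusive means inhibition over the cutoff but images rejected on review; inactive means inhibition not above the cutoff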
WT yeast gro inh = growth inhibition of WT strain, primary screen, mitochondrial fusion inhibitor project, WT and mutant strains, chemical genetic; mitochondrial fusion phenotypic screen; inhibition, % at 10 µM; 2.1% of 190,000 active; in the data active means inhibition above about 58%; tested in S. cerevisiae
Insulin prom up = insulin promoter activators in MIN6 cells, imaging, high-content screening, mouse beta cells | MIN6 insulin promoter-GFP reporter; stronger effect = higher value | 0.3% of 190,000 active | z-score at 5 µM;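 active means z-score above 3 at 5 µM with at least 500 cells counted in the well; inconclusive means wells under 500 cells, flagged as cytotoxic or low count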
ROMK hit retest = ROMK channel modulator hit retest, confirmation, cell-based, thallium flux, duplicate, resupplied hits; shares compounds with ROMK mod; fluorescence ratio; stronger effect = lower value; normalized thallium flux (F/F0 slope) at 10 µM; 54% of 3,000 active; AID 1917, 2009;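 active means Flux at 10 µM at least 3 SD below or above vehicle control mean in one or both replicates; inconclusive means no clear call, values can overlap the other calls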
Active calls of the source: *. Rows were chosen to be rich in hits. Some 12% of all compounds tested hit in one or more screens of this group.

C=CCn1c(N)c(C(=O)NCC2CCCO2)c2nc3ccccc3nc21 (stereo not given) was read as L major viab 11, WT yeast gro inh -3, Insulin prom up 0.27 and ROMK hit retest 0.066*.
`Cc1cc(C)nc(N2CCCC(C(=O)NCc3ccccc3)C2)n1` (stereo not given) gave L major viab 8, ROMK mod 0.18, KCC2 mod -0.47, INS promoter inh -281 and WT yeast gro inh 2.
For O=C(Cn1nnc(-c2ccccc2F)n1)Nc1ccc(C(=O)N2CCOCC2)cc1 the results were L major viab -6, INS promoter inh -100, WT yeast gro inh 9 and Insulin prom up -0.51.
COc1cc(/C=C2\SC(c3ccccc3)=NC2=O)cc(Cl)c1O was read as L major viab 31, ROMK mod 3.2*, KCC2 mod -2.1, WT yeast gro inh 34, Insulin prom up -0.2 and ROMK hit retest 0.066*.
Cc1cccc(COCC(Cc2ccccc2)N2CCN(C(=O)c3cccc(Cl)c3)CCC2=O)c1 (stereo not given) was read as L major viab 25, ROMK mod -2.9*, KCC2 mod -0.44, INS promoter inh 14, WT yeast gro inh 38, Insulin prom up -0.85 and ROMK hit retest 0.054*.
Screening NC(=O)C1=NOC(CNc2ncc(C(F)(F)F)cc2Cl)C1 (stereo not given) returned L major viab -1, ROMK mod 2.4*, KCC2 mod -0.18, INS promoter inh 22, WT yeast gro inh -10, Insulin prom up 0.41 and ROMK hit retest 0.088.
CC1CCC(C(C)C)C(OC(=O)Cn2nnc3c(cnn3-c3ccccc3)c2=O)C1 (stereo not given) was read as Insulin prom up 0.13.
Screening COc1cccc(C2C(C(N)=O)=C(C)Nc3nc(-c4cccc(Cl)c4)nn32)c1 (stereo not given) returned L major viab 6, KCC2 mod -0.1, INS promoter inh 0, WT yeast gro inh 4 and Insulin prom up 0.7.
For COC(=O)C1=CN(C2CC2)C=C(C(=O)OC)C1c1ccc(C(=O)OC)cc1 the results were L major viab -5, ROMK mod 0.018, KCC2 mod 0.89, INS promoter inh -39, WT yeast gro inh 5 and Insulin prom up 0.96.
`CC(C)(C)n1nnnc1C(c1cccc(C#N)c1)N1CCCc2ccccc21` (stereo not given) gave L major viab 35, ROMK mod -4*, INS promoter inh -64, WT yeast gro inh 28, Insulin prom up 0.47 and ROMK hit retest 0.065*.
O=C(Nc1ccc(F)cc1)Nc1ccc(NC(=O)c2ccccc2O)cc1 was read as ROMK mod -11*, KCC2 mod 0.023, Insulin prom up 0.27 and ROMK hit retest 0.079.
Screening Cc1ccc(-n2nnnc2Sc2ccc(S(=O)(=O)NCCN(C)C)cc2[N+](=O)[O-])cc1 returned L major viab 100*, ROMK mod -3.5*, KCC2 mod -0.037, INS promoter inh -8, WT yeast gro inh 8, Insulin prom up inconclusive and ROMK hit retest 0.057*.
O=c1[nH][nH]c(-c2ccccc2)c1C=Nc1ccc(F)cc1F was read as L major viab -4, ROMK mod -0.36, KCC2 mod 0.066, WT yeast gro inh -15 and Insulin prom up -0.33.
C/C(=C\c1ccccc1)C(=O)Nc1nccs1 was read as L major viab 0, ROMK mod 1.1*, KCC2 mod -0.37, WT yeast gro inh 17 and ROMK hit retest inconclusive.
`CC(C)c1ccc(Nc2nnc(SCC(=O)Nc3ncc(S(=O)(=O)c4ccc([N+](=O)[O-])cc4)s3)s2)cc1` gave L major viab -3, ROMK mod 0.28, KCC2 mod -4.6, WT yeast gro inh -13 and Insulin prom up -0.42.
For CCC(=O)Nc1ccc(S(=O)(=O)N2CCOCC2)cc1 the results were L major viab 2, KCC2 mod 0.77, INS promoter inh -471 and WT yeast gro inh 3.
Screening COc1cccc(/C=C2\SC(N)=NC2=O)c1OS(=O)(=O)c1ccccc1 returned L major viab -2, ROMK mod 1.6, INS promoter inh 40, WT yeast gro inh 3 and Insulin prom up -0.02.
For C=CCOc1cccc(C2C(C(=O)c3ccc(C)o3)=C(O)C(=O)N2CCN(C)C)c1 (stereo not given) the results were L major viab -4, ROMK mod -0.096, WT yeast gro inh 0 and Insulin prom up 0.43.
`COC(=O)c1c[nH]n2c(=O)c(Cl)c(C)nc12` gave L major viab -3, ROMK mod 0.11, KCC2 mod -1.7, INS promoter inh -17, WT yeast gro inh 1 and Insulin prom up -0.26.
Screening COc1ccccc1N1CCN(C2CCN(C(=O)c3cccs3)CC2)CC1 returned L major viab 43, ROMK mod 0.63, KCC2 mod 0.25, INS promoter inh 7, WT yeast gro inh -26 and Insulin prom up 0.49.
For CN(C)C(=O)N1CCCC(C(=O)NCc2ccc(F)cc2Cl)C1 (stereo not given) the results were L major viab 4, ROMK mod -0.24, KCC2 mod 0.55, INS promoter inh 6, WT yeast gro inh 5 and Insulin prom up 1.8.
Screening CCOCCOC(=O)c1[nH]c2c(c1C)C(=O)CC(c1cccs1)C2 (stereo not given) returned L major viab 20, ROMK mod 5.7*, KCC2 mod 0.93, WT yeast gro inh 5 and ROMK hit retest 0.076.
For C/C=C/c1c(F)c(F)c(Oc2ccc(C(=O)O)cc2)c(F)c1F the results were L major viab -6, ROMK mod 3.8*, INS promoter inh 41, WT yeast gro inh 41 and ROMK hit retest 0.09.
For CC(C)(C)c1ccc(N/N=C(\C#N)S(=O)(=O)C(C)(C)C)cc1 the results were L major viab -6, ROMK mod -1.6, KCC2 mod -1.6, INS promoter inh -27, WT yeast gro inh 5 and Insulin prom up -0.7.
`O=C(COc1ncnc2scc(-c3ccc(Cl)cc3)c12)NCc1ccco1` gave L major viab 20, KCC2 mod -0.51, INS promoter inh -16, WT yeast gro inh 8, Insulin prom up 0.23 and ROMK hit retest 0.061*.
`COC(=O)c1cc2c(N)c(C(=O)c3ccccc3)sc2nc1C(OC)OC` gave ROMK mod 0.45, KCC2 mod -1.5 and Insulin prom up -0.46.
CCN(CCNC(=O)C1CCCN(Cc2nc(-c3ccc(OC)cc3)oc2C)C1)c1ccccc1 (stereo not given) was read as L major viab 51*, ROMK mod -3.9*, KCC2 mod 0.7, WT yeast gro inh 20, Insulin prom up -1 and ROMK hit retest 0.059*.
